# Data published in article PMC7862700, “An all-to-all approach to the identification of sequence-specific readers for epigenetic DNA modifications on cytosine”.
# Legend:
# Assay in all cases: DAPPL (digital affinity profiling via proximity ligation, sequencing); 10 mM Tris-HCl pH 7.5, 50 mM NaCl, 1 mM DTT, 4% glycerol, room temperature, 30 min; GST-TFs on glutathione beads, 16-mer random dsDNA library, 0.1% formaldehyde crosslink after washing; high values mean tight binding
# FLI1 = molecular target: T1, FLI1 (Homo sapiens, UniProt Q01543 1-452); details: protein: recombinant; tags: N-terminal GST; dsDNA, one strand shown
# T1 sequence: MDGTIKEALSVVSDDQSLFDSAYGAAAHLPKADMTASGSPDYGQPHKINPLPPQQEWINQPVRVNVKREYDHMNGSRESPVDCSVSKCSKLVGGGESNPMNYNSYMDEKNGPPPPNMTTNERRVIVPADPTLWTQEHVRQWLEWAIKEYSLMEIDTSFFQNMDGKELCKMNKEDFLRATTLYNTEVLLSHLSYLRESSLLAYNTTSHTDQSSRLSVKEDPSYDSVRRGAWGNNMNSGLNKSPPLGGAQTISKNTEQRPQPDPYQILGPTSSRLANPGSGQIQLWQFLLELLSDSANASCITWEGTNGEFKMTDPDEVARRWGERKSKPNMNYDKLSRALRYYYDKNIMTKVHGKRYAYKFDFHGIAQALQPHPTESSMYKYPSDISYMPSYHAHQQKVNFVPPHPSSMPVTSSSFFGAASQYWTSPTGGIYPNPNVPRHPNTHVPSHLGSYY
# How it was run: (§1)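 Human transcription factors were made in yeast as GST fusions, captured on glutathione beads and barcoded with DNA. With a tag-only sample included, the pool was incubated with 200 nmole of a random double-stranded 16-mer DNA library in Tris/NaCl/DTT/glycerol buffer at room temperature for 30 min, then crosslinked with 0.1% formaldehyde after washing, ligated by proximity, amplified and sequenced. For binding signal, each hexamer's read frequency for a factor is divided by its frequency for the tag-only sample.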
# ELK1 = molecular target: T2, ELK1 (Homo sapiens, UniProt P19419 1-428); details: protein: recombinant; tags: N-terminal GST; dsDNA, one strand shown
# T2 sequence: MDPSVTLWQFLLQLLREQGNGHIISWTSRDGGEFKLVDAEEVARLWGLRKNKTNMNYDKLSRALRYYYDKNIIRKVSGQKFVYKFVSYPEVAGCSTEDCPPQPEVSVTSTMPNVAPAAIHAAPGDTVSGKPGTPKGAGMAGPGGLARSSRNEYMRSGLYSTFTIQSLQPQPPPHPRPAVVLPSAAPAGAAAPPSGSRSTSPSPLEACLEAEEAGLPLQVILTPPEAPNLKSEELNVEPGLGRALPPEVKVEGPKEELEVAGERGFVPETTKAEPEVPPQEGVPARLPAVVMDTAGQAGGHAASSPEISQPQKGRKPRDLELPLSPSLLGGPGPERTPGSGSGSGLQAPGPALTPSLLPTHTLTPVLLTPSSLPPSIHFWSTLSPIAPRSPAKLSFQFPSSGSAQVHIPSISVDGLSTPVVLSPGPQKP
# How it was run: as §1
# GABPA = molecular target: T3, GABPA (Homo sapiens, UniProt Q06546 1-454); details: protein: recombinant; tags: N-terminal GST; dsDNA, one strand shown
# T3 sequence: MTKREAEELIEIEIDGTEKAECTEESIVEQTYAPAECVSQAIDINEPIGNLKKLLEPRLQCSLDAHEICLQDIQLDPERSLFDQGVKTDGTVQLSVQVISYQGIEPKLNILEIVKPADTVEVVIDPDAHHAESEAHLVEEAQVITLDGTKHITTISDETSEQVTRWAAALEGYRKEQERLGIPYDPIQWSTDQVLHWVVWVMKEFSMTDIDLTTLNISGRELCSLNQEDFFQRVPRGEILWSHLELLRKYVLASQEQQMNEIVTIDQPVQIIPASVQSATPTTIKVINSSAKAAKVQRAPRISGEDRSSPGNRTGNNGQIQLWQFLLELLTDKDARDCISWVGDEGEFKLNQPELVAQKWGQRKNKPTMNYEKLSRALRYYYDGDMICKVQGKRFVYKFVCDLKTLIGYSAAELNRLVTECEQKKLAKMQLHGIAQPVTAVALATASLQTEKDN
# How it was run: as §1
# ERG = molecular target: T4, ERG (Homo sapiens, UniProt P11308 1-479); details: protein: recombinant; tags: N-terminal GST; dsDNA, one strand shown
# T4 sequence: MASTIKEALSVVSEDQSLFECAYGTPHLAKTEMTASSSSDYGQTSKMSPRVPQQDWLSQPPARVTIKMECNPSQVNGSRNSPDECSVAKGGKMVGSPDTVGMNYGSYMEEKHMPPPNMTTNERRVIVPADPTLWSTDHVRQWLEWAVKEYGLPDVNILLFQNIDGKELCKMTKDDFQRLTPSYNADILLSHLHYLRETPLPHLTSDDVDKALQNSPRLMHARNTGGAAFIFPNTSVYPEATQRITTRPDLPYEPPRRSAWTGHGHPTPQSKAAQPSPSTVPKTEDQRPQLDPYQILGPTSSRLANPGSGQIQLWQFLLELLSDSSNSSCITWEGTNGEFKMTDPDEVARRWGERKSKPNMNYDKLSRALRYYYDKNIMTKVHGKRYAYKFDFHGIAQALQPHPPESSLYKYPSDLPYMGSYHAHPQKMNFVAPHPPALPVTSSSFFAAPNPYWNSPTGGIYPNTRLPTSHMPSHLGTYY
# How it was run: as §1
# EHF = molecular target: T5, EHF (Homo sapiens, UniProt Q9NZC4 1-300); details: protein: recombinant; tags: N-terminal GST; dsDNA, one strand shown
# T5 sequence: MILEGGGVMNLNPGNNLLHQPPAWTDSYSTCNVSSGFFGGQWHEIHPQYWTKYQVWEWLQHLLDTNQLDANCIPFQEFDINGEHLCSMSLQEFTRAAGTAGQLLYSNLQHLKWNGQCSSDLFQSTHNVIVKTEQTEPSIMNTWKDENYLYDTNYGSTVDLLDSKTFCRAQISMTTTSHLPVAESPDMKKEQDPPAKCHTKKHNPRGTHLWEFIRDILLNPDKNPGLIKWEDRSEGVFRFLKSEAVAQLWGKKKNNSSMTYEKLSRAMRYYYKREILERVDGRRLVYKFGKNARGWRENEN
# How it was run: as §1
# SPI1 = SPI1 (Homo sapiens, UniProt P17947 1-270); details: protein: recombinant; tags: N-terminal GST; dsDNA, one strand shown
# How it was run: as §1
# ELK3 = molecular target: T6, ELK3 (Homo sapiens, UniProt P41970 1-407); details: protein: recombinant; tags: N-terminal GST; dsDNA, one strand shown
# T6 sequence: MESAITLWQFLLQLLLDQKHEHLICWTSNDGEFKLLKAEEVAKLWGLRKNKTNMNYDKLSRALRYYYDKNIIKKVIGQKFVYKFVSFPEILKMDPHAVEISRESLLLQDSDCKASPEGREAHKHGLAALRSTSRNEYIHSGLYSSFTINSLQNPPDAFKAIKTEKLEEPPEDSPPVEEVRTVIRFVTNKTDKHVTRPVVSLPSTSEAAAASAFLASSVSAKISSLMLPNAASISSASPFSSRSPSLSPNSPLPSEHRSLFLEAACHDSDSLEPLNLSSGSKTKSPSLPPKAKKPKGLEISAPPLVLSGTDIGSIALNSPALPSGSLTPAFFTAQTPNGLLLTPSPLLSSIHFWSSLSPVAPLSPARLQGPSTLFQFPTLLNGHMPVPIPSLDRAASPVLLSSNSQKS
# How it was run: as §1
# FEV = molecular target: T7, FEV (Homo sapiens, UniProt Q99581 1-238); details: protein: recombinant; tags: N-terminal GST; dsDNA, one strand shown
# T7 sequence: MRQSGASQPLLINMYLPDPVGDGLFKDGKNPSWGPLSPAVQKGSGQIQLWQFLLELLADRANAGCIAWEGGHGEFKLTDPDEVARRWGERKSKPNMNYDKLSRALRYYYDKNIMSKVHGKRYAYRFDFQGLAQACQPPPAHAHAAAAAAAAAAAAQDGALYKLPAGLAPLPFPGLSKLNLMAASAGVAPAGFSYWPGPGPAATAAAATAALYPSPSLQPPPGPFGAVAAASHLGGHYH
# How it was run: as §1
# ETV5 = ETV5 (Homo sapiens, UniProt P41161 1-510); details: protein: recombinant; tags: N-terminal GST; dsDNA, one strand shown
# Chain of ETV5 (P41161 whole entry): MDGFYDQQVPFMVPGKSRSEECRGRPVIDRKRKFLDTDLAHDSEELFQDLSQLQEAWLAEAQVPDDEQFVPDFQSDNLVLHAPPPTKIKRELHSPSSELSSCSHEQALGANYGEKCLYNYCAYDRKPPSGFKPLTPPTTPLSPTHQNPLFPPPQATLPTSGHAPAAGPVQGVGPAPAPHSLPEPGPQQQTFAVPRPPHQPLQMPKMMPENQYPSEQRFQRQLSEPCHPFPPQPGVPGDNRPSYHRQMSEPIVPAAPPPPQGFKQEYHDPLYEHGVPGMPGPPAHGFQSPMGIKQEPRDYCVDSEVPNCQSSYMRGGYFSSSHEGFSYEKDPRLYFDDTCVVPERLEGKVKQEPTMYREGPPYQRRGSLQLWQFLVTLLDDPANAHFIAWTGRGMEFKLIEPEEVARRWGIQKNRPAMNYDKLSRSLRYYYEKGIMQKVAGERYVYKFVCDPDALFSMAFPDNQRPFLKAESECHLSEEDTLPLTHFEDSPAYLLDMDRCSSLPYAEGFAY
# How it was run: as §1
# HSF1 = HSF1 (Homo sapiens, UniProt Q00613 1-529); details: protein: recombinant; tags: N-terminal GST; chain copies: 3; dsDNA, one strand shown
# Chain of HSF1 (Q00613 whole entry): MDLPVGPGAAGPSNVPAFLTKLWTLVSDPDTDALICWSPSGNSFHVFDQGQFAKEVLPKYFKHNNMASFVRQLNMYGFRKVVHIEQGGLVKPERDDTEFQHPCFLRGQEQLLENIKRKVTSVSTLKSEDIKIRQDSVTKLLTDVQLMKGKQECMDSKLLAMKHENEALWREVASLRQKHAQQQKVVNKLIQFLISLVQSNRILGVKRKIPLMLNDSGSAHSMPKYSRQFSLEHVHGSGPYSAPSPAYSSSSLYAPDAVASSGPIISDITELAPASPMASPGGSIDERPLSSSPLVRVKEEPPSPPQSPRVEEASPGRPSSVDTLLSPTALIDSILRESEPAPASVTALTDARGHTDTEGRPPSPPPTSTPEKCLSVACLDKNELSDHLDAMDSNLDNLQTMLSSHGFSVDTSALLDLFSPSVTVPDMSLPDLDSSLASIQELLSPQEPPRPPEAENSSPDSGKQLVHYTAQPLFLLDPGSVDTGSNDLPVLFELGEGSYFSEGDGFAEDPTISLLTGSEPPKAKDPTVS
# How it was run: as §1
# ELK4 = molecular target: T8, ELK4 (Homo sapiens, UniProt P28324-2 1-405); details: protein: recombinant; tags: N-terminal GST; dsDNA, one strand shown
# T8 sequence: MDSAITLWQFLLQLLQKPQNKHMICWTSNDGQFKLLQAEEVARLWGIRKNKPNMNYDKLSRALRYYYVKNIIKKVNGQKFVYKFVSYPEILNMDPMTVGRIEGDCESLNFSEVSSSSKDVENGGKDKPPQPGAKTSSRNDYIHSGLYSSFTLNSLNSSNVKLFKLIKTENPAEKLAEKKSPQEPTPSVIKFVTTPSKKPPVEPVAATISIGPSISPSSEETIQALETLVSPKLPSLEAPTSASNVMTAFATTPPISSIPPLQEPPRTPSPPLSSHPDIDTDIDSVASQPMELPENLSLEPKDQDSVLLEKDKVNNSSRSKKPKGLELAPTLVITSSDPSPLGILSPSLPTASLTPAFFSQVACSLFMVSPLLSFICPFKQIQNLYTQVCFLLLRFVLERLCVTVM
# How it was run: as §1
# ETV2 = molecular target: T9, ETV2 (Homo sapiens, UniProt O00321 1-342); details: protein: recombinant; tags: N-terminal GST; dsDNA, one strand shown
# T9 sequence: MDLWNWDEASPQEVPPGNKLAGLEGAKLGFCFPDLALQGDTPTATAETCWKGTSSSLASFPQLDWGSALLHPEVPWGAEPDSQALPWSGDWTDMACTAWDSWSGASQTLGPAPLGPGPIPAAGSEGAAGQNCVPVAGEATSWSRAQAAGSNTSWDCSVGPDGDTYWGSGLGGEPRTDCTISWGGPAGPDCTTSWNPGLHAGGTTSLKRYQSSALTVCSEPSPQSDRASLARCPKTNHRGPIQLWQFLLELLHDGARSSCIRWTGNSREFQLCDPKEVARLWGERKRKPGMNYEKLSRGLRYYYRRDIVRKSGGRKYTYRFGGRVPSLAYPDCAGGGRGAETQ
# How it was run: as §1
# CRX = CRX (Homo sapiens, UniProt O43186 1-299); details: protein: recombinant; tags: N-terminal GST; dsDNA, one strand shown
# Chain of CRX (O43186 whole entry): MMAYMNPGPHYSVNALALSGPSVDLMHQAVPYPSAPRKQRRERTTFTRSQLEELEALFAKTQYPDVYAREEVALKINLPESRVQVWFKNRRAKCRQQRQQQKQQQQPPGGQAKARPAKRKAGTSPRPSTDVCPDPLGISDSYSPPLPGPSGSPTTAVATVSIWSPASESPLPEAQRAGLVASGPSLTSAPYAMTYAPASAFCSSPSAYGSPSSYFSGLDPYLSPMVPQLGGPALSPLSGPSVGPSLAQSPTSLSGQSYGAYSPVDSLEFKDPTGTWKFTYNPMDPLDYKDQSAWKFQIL
# How it was run: as §1
# ETV1 = ETV1 (Homo sapiens, UniProt P50549 1-477); details: protein: recombinant; tags: N-terminal GST; dsDNA, one strand shown
# Chain of ETV1 (P50549 whole entry): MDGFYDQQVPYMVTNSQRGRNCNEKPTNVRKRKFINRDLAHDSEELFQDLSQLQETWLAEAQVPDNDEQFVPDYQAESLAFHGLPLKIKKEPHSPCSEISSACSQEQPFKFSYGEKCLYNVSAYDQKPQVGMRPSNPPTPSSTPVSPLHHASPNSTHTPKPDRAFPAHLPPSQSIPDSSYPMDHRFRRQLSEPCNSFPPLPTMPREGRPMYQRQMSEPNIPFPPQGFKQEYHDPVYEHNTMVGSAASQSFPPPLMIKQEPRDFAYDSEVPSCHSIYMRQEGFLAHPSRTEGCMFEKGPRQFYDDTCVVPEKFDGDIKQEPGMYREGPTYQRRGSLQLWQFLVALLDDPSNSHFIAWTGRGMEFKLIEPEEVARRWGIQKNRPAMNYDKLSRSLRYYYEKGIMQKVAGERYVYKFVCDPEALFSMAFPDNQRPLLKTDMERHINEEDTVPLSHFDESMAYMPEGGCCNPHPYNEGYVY
# How it was run: as §1
sequence,measurement,setting,value
GGCATT,binding signal,FLI1,"1.08 fold enrichment (6-mer frequency, TF over GST control)"
same,binding signal,ELK1,"1.05 fold enrichment (6-mer frequency, TF over GST control)"
same,binding signal,GABPA,"1.04 fold enrichment (6-mer frequency, TF over GST control)"
same,binding signal,ERG,"1.04 fold enrichment (6-mer frequency, TF over GST control)"
same,binding signal,EHF,"1.01 fold enrichment (6-mer frequency, TF over GST control)"
same,binding signal,SPI1,"1.05 fold enrichment (6-mer frequency, TF over GST control)"
same,binding signal,ELK3,"1.14 fold enrichment (6-mer frequency, TF over GST control)"
same,binding signal,FEV,"1.04 fold enrichment (6-mer frequency, TF over GST control)"
same,binding signal,ETV5,"1.05 fold enrichment (6-mer frequency, TF over GST control)"
same,binding signal,HSF1,"1.12 fold enrichment (6-mer frequency, TF over GST control)"
same,binding signal,ELK4,"1.08 fold enrichment (6-mer frequency, TF over GST control)"
same,binding signal,ETV2,"1.02 fold enrichment (6-mer frequency, TF over GST control)"
same,binding signal,CRX,"1.29 fold enrichment (6-mer frequency, TF over GST control)"
same,binding signal,ETV1,"1.1 fold enrichment (6-mer frequency, TF over GST control)"
